Target: T1, TALE1-NH (CACNA1C site 1 activator) (Xanthomonas (engineered), UniProt P14727 SEQ:1-983)
T1 chain: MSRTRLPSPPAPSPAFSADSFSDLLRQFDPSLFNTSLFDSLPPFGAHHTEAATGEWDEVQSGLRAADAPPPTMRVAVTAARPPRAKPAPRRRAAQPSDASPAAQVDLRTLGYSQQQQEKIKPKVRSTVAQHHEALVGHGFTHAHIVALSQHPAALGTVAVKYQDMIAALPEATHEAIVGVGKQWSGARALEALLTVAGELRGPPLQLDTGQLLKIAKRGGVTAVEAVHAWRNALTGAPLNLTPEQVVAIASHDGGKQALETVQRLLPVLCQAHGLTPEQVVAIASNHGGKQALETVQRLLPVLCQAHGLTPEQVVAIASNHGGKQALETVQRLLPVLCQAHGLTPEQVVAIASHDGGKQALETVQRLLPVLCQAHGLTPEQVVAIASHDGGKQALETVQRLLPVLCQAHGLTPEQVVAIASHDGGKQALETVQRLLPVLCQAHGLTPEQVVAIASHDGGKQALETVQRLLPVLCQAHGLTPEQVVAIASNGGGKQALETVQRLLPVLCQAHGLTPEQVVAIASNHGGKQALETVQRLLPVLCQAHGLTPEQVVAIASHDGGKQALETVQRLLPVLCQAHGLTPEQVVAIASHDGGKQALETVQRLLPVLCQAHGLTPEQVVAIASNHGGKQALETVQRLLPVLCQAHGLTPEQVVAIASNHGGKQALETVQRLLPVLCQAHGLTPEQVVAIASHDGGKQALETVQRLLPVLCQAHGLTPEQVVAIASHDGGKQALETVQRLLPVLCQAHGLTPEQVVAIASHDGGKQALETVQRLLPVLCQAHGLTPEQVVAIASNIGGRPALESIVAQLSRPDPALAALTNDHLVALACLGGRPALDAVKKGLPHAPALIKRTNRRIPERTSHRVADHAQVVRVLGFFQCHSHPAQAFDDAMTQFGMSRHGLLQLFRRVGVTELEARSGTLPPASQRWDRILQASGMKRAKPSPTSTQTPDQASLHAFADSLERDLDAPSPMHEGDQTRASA
Test: cell_activity; luciferase reporter
Conditions: tags: VP64, 2A-GFP; dsDNA, one strand shown
Protocol: TALEs using NN, NK, NH, and HN as the G-targeting RVD were synthesized to target two distinct 18 bp target sites in the human CACNA1C locus. Changes in mRNA are measured using qRT-PCR as described previously. VP64, VP64 transcription activation domain. All results are collected from three independent experiments in HEK 293FT cells. Error bars indicate s.e.m.; n=3. FIG. 19(b) discloses SEQ ID NOS 63 and 62, respectively, in order of appearance.
To determine whether NH and HN are suitable replacements for NN as the G-specific RVD, specificity and activity strength of NN, NK, NH, and HN were directly compared. Two 18 bp targets within the CACNA1C locus in the human genome were chosen and four TALEs for each target were constructed, using NN, NK, NH, or HN as the G-targeting RVD (FIG. 19a). […] For each CACNA1C target site, four luciferase reporters were constructed: wild type genomic target, and wild type target with 2, 4, or all guanines mutated into adenines (FIG. 19a, G-to-A reporters), and compared the activity of each TALE using these reporters (FIG. 19a). […] Thus, focus was placed on the RVDs NN, NK, and NH in subsequent experiments to assess their usefulness in modulating transcription at endogenous human genome targets.
For TCAACCCCTACCAACCCA, the binding signal was < 10 % of wild-type site activation. With TCAACCCCTGCCGGCCCA the binding signal was 71.4 % reduction vs wild-type site.
